Bioassay records from PubChem.
NTR1 agonist: agonists of human NTR1, primary screen, imaging, U2OS cells, beta-arrestin-GFP, high content; NTR1-U2OS beta-arrestin-GFP spot imaging, agonist mode; 330,000 compounds, 0.17% hits; Neurotensin receptor type 1 (Homo sapiens), P30989; activation, % at 20 µM;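 active = activation at or above 40% of the spot to cytoplasm intensity ratio, with at least 20 cells analyzed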
Target sequence (P30989 whole entry, looked up): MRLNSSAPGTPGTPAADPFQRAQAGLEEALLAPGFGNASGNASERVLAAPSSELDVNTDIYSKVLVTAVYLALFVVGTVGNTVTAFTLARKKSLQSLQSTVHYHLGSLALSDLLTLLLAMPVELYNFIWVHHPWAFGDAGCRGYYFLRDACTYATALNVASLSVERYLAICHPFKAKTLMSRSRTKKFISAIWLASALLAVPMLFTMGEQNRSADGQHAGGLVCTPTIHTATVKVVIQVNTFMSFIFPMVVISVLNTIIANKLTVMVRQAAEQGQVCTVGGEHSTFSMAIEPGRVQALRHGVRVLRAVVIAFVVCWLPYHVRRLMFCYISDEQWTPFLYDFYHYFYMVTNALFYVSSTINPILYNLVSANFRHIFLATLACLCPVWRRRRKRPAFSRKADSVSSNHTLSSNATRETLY
Beta apoptosis: inhibitors of cytokine-induced beta cell apoptosis, primary screen, luminescence | INS-1E cytokine-induced death, ATP luminescence, 48 h; percent of positive-control rescue, neutral wells zero | protection from apoptosis, % (test concentration not listed) | 300,000 compounds, 0.8% hits | AID 435005, 2010;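 active = Every replicate reaches about 75%, or at least half do and their mean reaches it too, limit read from the data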;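 also: higher means more ATP so stronger rescue from cytokine killing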
Mdm2-MdmX inh: inhibitors of human Mdm2-MdmX association, primary screen, cell-based, luminescence, split luciferase, SaOS-2, uHTS. Protein Mdm4 (Homo sapiens) + E3 ubiquitin-protein ligase Mdm2 (Homo sapiens), …. SaOS-2 split-luciferase Mdm2/MdmX complementation. inhibition, % at 8 µM. 330,000 compounds, 3% hits;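 active = inhibition of at least 50% at 8 µM in the primary screen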
A1 inh: caspase 3/7 activation in MEF A1-2A-BIM cells, primary screen, A1 inhibitor project, cell-based, luminescence, HTS. Caspase-Glo 3/7 luminescence, 3 h; percent of clofoctol response, vehicle zero. caspase activation, % (no concentration beside the values). 330,000 compounds, 0.066% hits;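 active = over half of replicate activation scores above 10%, or exactly half above 10 with the replicate mean above 10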
697 NFkB inh: inhibitors of PMA/ionomycin-induced NF-kB reporter, 697 cells, primary screen, B-cell NF-kB inhibitor project, cell-based, luminescence, uHTS; inhibition, % at 4 µM; 330,000 compounds, 0.33% hits; 697 B-cell NF-kB luciferase reporter, 16 h; in the data active = inhibition above about 35%
Jurkat NFkB inh: inhibitors of induced NF-kB luciferase reporter, primary screen, TCR NF-kB activation inhibitor project, cell-based, luminescence, uHTS | inhibition, % at 4 µM | Jurkat, PMA/ionomycin-induced NF-kB luciferase reporter | 330,000 compounds, 0.53% hits; in the data active = inhibition above about 50%
Mdm2-MdmX conf: Mdm2-MdmX complex disruptors, retested hits, confirmation, luminescence, single concentration | shares compounds with Mdm2-MdmX inh | Mdm2-MdmX binding, luminescent assay | inhibition, % at 8 µM | 10,000 compounds, 55% hits | AID 489028, 2010; in the data active = inhibition above about 40%
FLuc counter: full-length luciferase signal inhibition, confirmation, counter-screen for Mdm2/MdmX interaction inhibitor project, cell-based, single concentration, SaOS-2; SaOS-2 full-length luciferase counterscreen, luminescence; inhibition, % at 8 µM; AID 504607, 2011; 6,200 compounds, 77% hits; shares compounds with Mdm2-MdmX inh;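 active = mean inhibition at 8 µM reaching about 37%, which flags the compound as non-specific, limit read from the data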;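 also: p53-null SaOS-2 cells with luciferase driven by a doxycycline-inducible promoter; compound on cells about two nights before reading with doxycycline added after day one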
NTR1 ag confirm: NTR1 agonists, single-dose retest, confirmation, imaging, U2OS cells, beta-arrestin-GFP, single concentration. shares compounds with NTR1 agonist. 480 compounds, 38% hits. activation, % at 20 µM. NTR1-U2OS beta-arrestin-GFP translocation imaging;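 active = mean activation at 20 µM of at least 40%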
Each line names hits and unclear results; the compound was inactive in the other large screens (follow-up assays come after a bar, where shown). Rows were chosen to be rich in hits. Some 3.8% of all compounds tested hit in one or more screens of this group.

Cc1ccc2c(c1)c1c(n2CC(O)CNC2CCCCC2)CCCC1 (centres undefined)	NTR1 agonist 42.0, Mdm2-MdmX inh 100.3 | Mdm2-MdmX conf 45.5 | FLuc counter 51.3 | NTR1 ag confirm 52.9
COc1cc(C(=O)Nc2cc(-c3ccccc3)[nH]n2)cc(OC)c1OC	none
CC(C)C(=O)N1CCN(c2ccc(NC(=O)c3ccc4c(c3)OCCO4)cc2Cl)CC1	NTR1 agonist 90.1, Mdm2-MdmX inh 60.3 | Mdm2-MdmX conf 80.2 | FLuc counter 64.6 | NTR1 ag confirm 84.7
CC(=O)Nc1ccc(S(=O)(=O)c2cc(O)ccc2O)cc1	none (no result: Beta apoptosis)
O=C(Nc1ccc(Cl)c(C(F)(F)F)c1)NC1CC2CCCC(C1)N2Cc1ccccc1 (centres undefined)	NTR1 agonist 43.7, Mdm2-MdmX inh 83.1 | Mdm2-MdmX conf 51.9 | FLuc counter 59.5 | NTR1 ag confirm inactive
Cn1ncc2c(Nc3cccc(Cl)c3)nc(Nc3cccc(Cl)c3)nc21	NTR1 agonist 63.8, Mdm2-MdmX inh 50.0 | Mdm2-MdmX conf inactive | NTR1 ag confirm inactive
CCCNC(=O)Cn1cc(S(=O)(=O)N2CCCC2)c(S(=O)(=O)N2CCCC2)c1	none
O=[N+]([O-])c1ccc(-c2nc(Nc3cccc(O)c3)c3ccccc3n2)cc1	NTR1 agonist 55.7, Mdm2-MdmX inh 81.6 (no result: Beta apoptosis) | Mdm2-MdmX conf inactive | NTR1 ag confirm 48.5
CC(=O)Nc1cccc(NC(=O)c2ccc(C(=O)Nc3cccc(NC(C)=O)c3)nc2)c1	none
O=C1c2cccc3cccc(c23)C(=O)N1CC1CCN(CC(O)COc2ccc3ccccc3c2)CC1 (centres undefined)	NTR1 agonist 41.2, Mdm2-MdmX inh 72.5 | Mdm2-MdmX conf inactive | FLuc counter 51.7 | NTR1 ag confirm 58.6
O=C(c1ccc(Cl)cc1)C(CN1CCCCC1)c1ccccc1 (centres undefined)	NTR1 agonist 49.5, Beta apoptosis 91.3, Mdm2-MdmX inh 94.2 | Mdm2-MdmX conf 55.0 | FLuc counter 42.4 | NTR1 ag confirm 60.1
C[C@H](NC(=O)c1[nH]cnc1C(=O)Nc1ccc(Cl)cc1)c1ccccc1	NTR1 agonist 51.3, Mdm2-MdmX inh 60.7 | Mdm2-MdmX conf inactive | FLuc counter 68.2 | NTR1 ag confirm inactive
Fc1ccc(-n2nnnc2-c2cnc(-c3cccs3)nc2C(F)(F)F)cc1	NTR1 agonist 48.7, Mdm2-MdmX inh 56.2 | Mdm2-MdmX conf 43.5 | FLuc counter 58.7 | NTR1 ag confirm 66.8
O=C(Nc1cc(Cl)cc(Cl)c1)C(c1ccccc1)N1CCCCC1 (centres undefined)	none
COc1ccc(CCn2c(=N)c(C(=O)NC3CCCC3)cc3c(=O)n4cccc(C)c4nc32)cc1	NTR1 agonist 50.3, Mdm2-MdmX inh 88.0 | Mdm2-MdmX conf 52.6 | FLuc counter 57.7 | NTR1 ag confirm inactive
Oc1ccc(Cl)cc1/C=C/c1ccc2cccc(O)c2n1	NTR1 agonist 45.5, Mdm2-MdmX inh 60.2 (no result: Beta apoptosis, A1 inh) | Mdm2-MdmX conf inactive | FLuc counter 62.8 | NTR1 ag confirm inactive
COc1ccc(C(=O)C2CCN(CC(=O)Nc3ccc(C)cc3)CC2)cc1	none
NC(=O)C1CCN(C(=O)CC(c2ccccc2)c2ccccc2)CC1	none (no result: Beta apoptosis)
Cc1ccc(S(=O)(=O)NCCCNS(=O)(=O)c2ccccc2[N+](=O)[O-])cc1	none (no result: Beta apoptosis)
CCOC(=O)c1[nH]c2c(c1-c1ccccc1)C(=O)CC(c1ccccc1)C2 (centres undefined)	none
COc1ccc(CCCNC(=O)C2CCC(=O)N(Cc3ccccc3F)C2)cc1 (centres undefined)	none
CCCCCn1c(N2CCC(Cc3ccccc3)CC2)nc2c1c(=O)[nH]c(=O)n2C	NTR1 agonist 40.9, Mdm2-MdmX inh 57.8 | Mdm2-MdmX conf inactive | NTR1 ag confirm 50.1
O=C(/C=C/c1ccc(OCCCF)cc1)Nc1ccnc(-c2ccncc2)n1	NTR1 agonist 55.8, Mdm2-MdmX inh 62.2 | Mdm2-MdmX conf inactive | NTR1 ag confirm inactive
COc1cc(CNCCc2ccccc2)cc(Cl)c1OCc1ccccc1	NTR1 agonist 61.2, Mdm2-MdmX inh 77.9 | Mdm2-MdmX conf inactive | NTR1 ag confirm inactive
O=C(N/N=C/c1cccc([N+](=O)[O-])c1)c1cc(-c2ccccc2)nc2ccccc12	none
CC(Sc1nnc(C2CC2)n1-c1ccccc1)C(=O)N1CCCC1 (centres undefined)	none (no result: Beta apoptosis, A1 inh)
CC(C)NC(=O)C1(S(=O)(=O)c2ccccc2)CC=CC1	none
CC(C)(C)OC(=O)NCCCCCNC(=O)c1[nH]cnc1C(=O)Nc1ccc(Cl)cc1	NTR1 agonist 47.5, Mdm2-MdmX inh 63.8 | Mdm2-MdmX conf inactive | FLuc counter 59.2 | NTR1 ag confirm inactive
CC1CCC(C(C)C)C(OCC(O)CNC(C)c2ccccc2)C1 (centres undefined)	NTR1 agonist 40.2, Mdm2-MdmX inh 60.5 | Mdm2-MdmX conf 45.8 | FLuc counter 69.6 | NTR1 ag confirm 40.8
Cc1cc(NC(=O)C(C)SCC(=O)N(C)CC(=O)Nc2ccc(Br)cc2C)no1 (centres undefined)	none
CCCc1c(O)nc(SC2CC(=O)N(c3ccc(C)c(Cl)c3)C2=O)[nH]c1=O (centres undefined)	none
O=C(O)c1ccccc1Nc1cccc(OCc2ccc3ccccc3n2)c1	none
Cc1cc(C)cc(OCC(O)CN2CCC(CN3C(=O)c4cccc5cccc(c45)C3=O)CC2)c1 (centres undefined)	NTR1 agonist 47.7, Beta apoptosis 78.3, Mdm2-MdmX inh 69.2 | Mdm2-MdmX conf inactive | FLuc counter 73.7 | NTR1 ag confirm 57.8
C/C(=N/Nc1cc(-c2ccccc2)nc(-c2ccccc2)n1)c1ccc(O)cc1	NTR1 agonist 53.5, Mdm2-MdmX inh 55.6 | Mdm2-MdmX conf inactive | NTR1 ag confirm 46.0
C[C@@H](NC(=O)c1[nH]cnc1C(=O)Nc1ccc(Cl)cc1)c1ccccc1	NTR1 agonist 44.4, Mdm2-MdmX inh 60.4 | Mdm2-MdmX conf 45.0 | FLuc counter 61.6 | NTR1 ag confirm 53.5
